TDP1 block: TDP1 (human) enzyme inhibition | recombinant TDP1, AlphaScreen DNA substrate cleavage | Q9NUW8 | Potency, µM (titrated, usually from 130 µM), for the others: top-dose activity change, negative = inhibition, most hits filed as inhibitors | 350,000 compounds, 0.28% hits; also: nearly all actives have a fitted effect of over 40% in size
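E. coli-derived human Tdp1, 1 nM final. Cpd preinc 15 min RT; substrate 15 nM final, 5 min RT; AS bead mix 10 ug/ml final, 10 min RT. Signal loss = tyrosine-FITC cleavage. No-enzyme wells = max signal.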
PLK1 PBD block: PLK1 (human) polo-box domain binding inhibition; Potency, µM, inactives show max response, negative = inhibition, hits mostly inhibitors; Plk1 PBD binding of FITC phosphopeptide, fluorescence polarization; 360,000 compounds, 2.8% hits; P53350; also: series mostly up to about 57 µM; nearly all actives have a fitted effect of over 65% in size
DT40 TDP1 CPT: growth inhibition of DT40 Tdp1-/-;hTDP1 cells with camptothecin (screen for TDP1 inhibitors); 420,000 compounds, 12% hits; Potency, µM (doses to about 46.2 µM), for inactives: at the highest dose activity change, negative = growth inhibition, hits mostly inhibitors; chicken DT40 Tdp1-/-;hTDP1 cells + 20 nM CPT, ATP luminescence, 48 h; also: nearly all actives have a fitted effect of over 55% in size
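Cell growth measured by CellTiter-Glo luminescence after a minimum 48 h, 37 C compound exposure with 20 nM CPT in Tdp1-knockout DT40 cells stably expressing hTDP1, seeded 400/well; qHTS titration format.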
DT40 TDP1 no CPT: qHTS for Inhibitors of human tyrosyl-DNA phosphodiesterase 1 (TDP1): qHTS in cells in absence of CPT. Potency, µM (top dose mostly 46.2 µM), for inactives: top-dose activity change, negative = growth inhibition, most hits filed as inhibitors. 420,000 compounds, 15% hits. DT40 Tdp1-/- hTDP1 cells, no CPT, ATP luminescence, 48 h; also: nearly all actives have a fitted effect of over 55% in size
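Stably hTDP1-transfected Tdp1-null chicken DT40 cells were treated with library compounds minus camptothecin and grown for at least 48 hr at 37 °C, after which cellular ATP was quantified by luminescence.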
VDR inhibitor: vitamin D3 receptor (human) inhibition; P11473; VDR-SRC2-3 peptide fluorescence polarization, 2 h; Potency, µM, without a hit: max response, negative = inhibition, actives largely listed as inhibitors; 400,000 compounds, 0.93% hits
Target sequence (P11473 whole entry, looked up): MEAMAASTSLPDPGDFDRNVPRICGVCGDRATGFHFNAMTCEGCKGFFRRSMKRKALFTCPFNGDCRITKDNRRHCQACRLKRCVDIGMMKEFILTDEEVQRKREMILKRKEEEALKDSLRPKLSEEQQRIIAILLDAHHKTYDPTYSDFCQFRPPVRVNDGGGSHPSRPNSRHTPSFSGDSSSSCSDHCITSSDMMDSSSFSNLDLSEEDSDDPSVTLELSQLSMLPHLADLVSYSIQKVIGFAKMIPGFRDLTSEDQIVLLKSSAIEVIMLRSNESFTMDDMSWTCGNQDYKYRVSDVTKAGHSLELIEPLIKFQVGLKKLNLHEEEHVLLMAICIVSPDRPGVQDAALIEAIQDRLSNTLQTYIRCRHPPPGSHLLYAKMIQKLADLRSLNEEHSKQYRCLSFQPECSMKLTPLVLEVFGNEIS
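Two reagent solutions held at 4 deg C in the dark were dispensed, compounds pinned at 23 nl, and the mixture incubated 2 h at room temperature. Read-out: fluorescence polarization of VDR–SRC2-3 peptide binding.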
GCN5L2 inh: blocks human GCN5L2 histone acetyltransferase. Q92830. GCN5L2 HAT assay, ThioGlo1 CoA-SH fluorescence. Potency, µM (titrated, usually from 58.9 µM), inactives show at the top dose activity change, negative = inhibition, usual class: inhibitors. 390,000 compounds, 0.21% hits. AID 504327
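ThioGlo1-coupled HAT assay: 20nM GCN5L2, 70uM acetyl-CoA, 75uM H3(1-25) peptide, pH 7.5. Fluorescence read at 340/540nm at start and after 20 min at room temperature.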
Numbers without * were called inactive; ? = inconclusive; / = not tested or not shown; ! = a repeat was not active; [ ] = remark or other dose. Rows were chosen to be rich in hits. Some 18% of all compounds tested hit in one or more screens of this group. Calls follow the shape of the dose curve; as a rule, active = well fitted curve in the direction sought with a large enough effect; inconclusive = small, poorly fitted or top-dose-only effect, or another doubt; inactive = no such curve, though single readings can be large; an effect the other way counts as inactive or inconclusive. % is scaled to controls: 0 for no effect and ±100 for the full control effect; potency is read from the fitted curve at half-maximal effect.

SMILES | TDP1 block | PLK1 PBD block | DT40 TDP1 CPT | DT40 TDP1 no CPT | VDR inhibitor | GCN5L2 inh
C=CCS(=O)(=O)c1nc2ccccc2s1 | 2% | -19% | 16µM* | 21µM* | -1% | -8%
COc1ccc(/C=N/NC(N)=S)cc1 | -1% | -7% | ? | ? | 15% | -2%
COc1ccc(NC(=O)c2cc(S(=O)(=O)NCCC3=CCCCC3)ccc2F)cc1 | 10% | / | 26µM* | 23µM* | 8% | 2%
COc1cc(/C=N\NC(=O)CNC(=O)C2COc3ccccc3O2)ccc1O (stereo not given) | 3% | -8% | ? | -2% | -6% | -1%
COc1ccc(OC)c(NC(=O)NCCc2c[nH]c3ccccc23)c1 | / | 8% | -3% | -3% | 15% | -1%
O=C(Nc1cc(SCCO)cc([N+](=O)[O-])c1)c1ccc(Br)o1 | 8% | -23% | ? | 21µM* | -27% | -3%
COc1ccccc1C(=O)N1CCC(N2CCN(c3ccccc3)CC2)CC1 | -1% | -2% | -5% | -27% | -7% | -1%
Cc1cccc(C(=O)Nc2ccc3oc(-c4ccncc4)nc3c2)c1 | / | / | 21µM* | 12µM* | 2% | -8%
CCN(CC)S(=O)(=O)c1cc(C(=O)Nc2cc(C)[nH]n2)ccc1Cl | / | 4% | -5% | 4% | -2% | 5%
Nc1ccc2oc(-c3cc(Br)ccc3Cl)nc2c1 | 0% | 30µM* | ? | ? | -25% | -6%
COc1ccccc1NC(=O)CN1CCN(c2ccccc2OC)CC1 | / | 2% | -25% | ? | 2% | -3%
COc1ccc(/C=C/C(=O)c2c(O)c(OC)c3occc3c2OC)cc1OC | / | / | 11µM* | 10µM* | / | /
COc1ccc(N2CCN(S(=O)(=O)c3csc(C(N)=O)c3)CC2)cc1 | 5% | / | -15% | -5% | 8% | -7%
CCN(C(=O)CCN1C(=O)S/C(=C\c2ccccc2)C1=O)C1CCS(=O)(=O)C1 (stereo not given) | 3% | -9% | 16µM* | ? | 18% | -12%
O=C(NCC(c1ccccc1)c1ccccc1)c1nn(-c2ccccc2F)nc1CO | 2% | / | -17% | ? | 10% | -1%
CCCOc1ccc(OC(=O)c2cn(-c3ccc(OC)cc3)c(=O)c3ccccc23)cc1 | 2% | / | ? | 16µM* | -6% | -20%
CCOC(=O)[C@]12CCCC=C1N(Cc1ccc3c(c1)OCO3)C(=O)[C@H](CC(=O)N1CCCC1)C2 | / | 1% | ? | 21µM* | / | /
COc1ccc(S(=O)(=O)Nc2ccccc2)cc1 | / | -3% | 21% | -27% | 5% | /
O=C(O)c1cccc(-c2ccc(/C=N/n3cnc4sc5c(c4c3=O)CCCC5)o2)c1 | 18µM* | / | / | / | / | -10%
Cc1cc(Cl)ccc1NC(=O)CCC(=O)O | 0% | 2% | -2% | -4% | -16% | -1%
COc1ccccc1C1CC(c2ccc(NS(C)(=O)=O)cc2)=NN1S(=O)(=O)c1ccccc1 (stereo not given) | 5% | 2% | -13% | -12% | 28% | -7%
Cc1ccc(CC(=O)Nc2nc3c(s2)CCCC3)cc1 | 7% | -8% | ? | ? | -11% | -6%
O=C(CSc1nc(=O)n(Cc2ccco2)c2c1CCC2)Nc1cccc(F)c1 | 5% | / | ? | -20% | -5% | -5%
CC(C)(C)S(=O)(=O)/C(C#N)=C/c1sccc1C1OCCO1 | 8% | 21µM* | ? | ? | ? | -10%
CCOc1ccc(N(CC(=O)NC2CCCC2)C(=O)CSc2nnc(COc3ccccc3)o2)cc1 | 1% | 0% | 21µM* | 21µM* | 8% | -6%[0.501 µM]
SMILES | TDP1 block | PLK1 PBD block | DT40 TDP1 CPT | DT40 TDP1 no CPT | VDR inhibitor | GCN5L2 inh
COCC(=O)Nc1ccc(N2CCCC2)c(S(=O)(=O)Nc2ccccc2OC)c1 | 0%[56.1 µM] | -12% | -18% | -24% | -11% | -7%
CCCC1=Nc2cc(C(=O)N3CCC(C)CC3)ccc2Sc2ccc(C)cc21 | -2% | / | -4% | -21% | -6% | -13%
CCOC(=O)C(=CNc1ccc2c(c1)c1ccccc1n2CC)C(=O)OCC | -2% | -4% | 15µM* | 8.2µM* | -19% | -8%
CC(C)(C)c1ccc(C(=O)Nc2c(C(=O)c3ccc(F)cc3)oc3ccccc23)cc1 | -5% | / | / | / | -16% | 1%
CCNc1nc(SCC(=O)Nc2ccc(Cl)c(Cl)c2)nc(N2CCOCC2)n1 | 7% | 3% | ? | 18µM* | -5% | -7%
Cc1ccc(C(=O)OC(C)C(=O)NC2CCCCC2)cc1S(=O)(=O)N1CCCCC1 (stereo not given) | -9%[56.1 µM] | -15% | ? | ? | -12% | -1%
O=C(N[C@@H](Cc1ccccc1)C(=O)OCc1ccccc1)c1nc[nH]c1C(=O)N1CCN(c2ccccc2)CC1 | 12% | -18% | ? | ? | -5% | -12%
Cc1cccc2sc(N(CCCN3CCOCC3)C(=O)CS(=O)(=O)c3ccc(F)cc3)nc12 | -5% | 4% | 1% | -23% | 10% | -17%
COc1ccc2c(c1)c1nnc(SC)nc1n2Cc1ccccc1 | / | / | 10µM* | 11µM* | 4% | /
CC(=O)OC(C(=O)Nc1nccs1)c1ccccc1 (stereo not given) | 5% | 7% | ? | 1% | 20% | 1%
O=C1Nc2ccccc2-c2nnnn2C1N1CCCCC1 (stereo not given) | / | -4% | 5% | -11% | / | /
COC(=O)[C@@]12C[C@@H](CC(=O)NCc3ccc(C)o3)C(=O)N(Cc3ccccc3)C1=CCC(C)(C)C2 | / | -15% | ? | ? | / | /
CCc1nc2ccc(C(=O)Nc3ccc(OC)c(OC)c3)cn2c1N(CCC(C)C)CCN(C)C | / | 0% | ? | ? | / | /
COc1ccc(/C=C2\CCC/C(=C\c3ccc(OC)c(OC)c3OC)C2=O)c(OC)c1OC | / | 7% | ? | 16µM* | 1% | -3%
COc1ccc(-c2nnc3sc(-c4cccs4)nn23)cc1OC | 2% | -3% | 10µM* | 11µM* | -5% | -6%
COc1ccc([C@]23Cc4cc(OC)c(OC)cc4C(O2)C2=C(CC4(CCCCC4)OC2=O)O3)cc1 | / | / | / | / | / | -7%[12.7 µM]
CCCCc1cc(=O)oc2cc(OCC(=O)Nc3ccccn3)ccc12 | 0% | -2% | 4% | ? | -6% | -18%
Cc1nc2ncccn2c1-c1csc(Nc2ccc(O)cc2)n1 | 3% | -6% | ? | 5.2µM* | -2% | 0%
COCCNC(=S)NNC(=O)c1cc(C2CC2)nc2ccccc12 | 5% | 0% | -3% | 3% | 6% | 1%
